Screening data: PubChem BioAssay, National Center for Advancing Translational Sciences (NCATS)
Rab9 prom act: activates the Rab9 promoter; hit rate 2.8% among 320,000; Huh7 Rab9 promoter-luciferase reporter, luminescence, 24 h; Potency, µM (highest dose often 9.22 µM), without a hit: at the highest dose activation, negative = inhibition, actives largely listed as activators; also: % of control where 0% means no effect; nearly all actives have a fitted effect of over 60% in size
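Rab9 promoter-driven luciferase in stably transfected Huh7 cells; 1500 cells/well rested 2 h, exposed to compound in DMSO for 24 h at 37 °C, 5% CO2. Luminescence read 10 min after adding luciferase reagent at ambient temperature.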
FLuc modulator: inhibits or activates purified firefly luciferase, miR-21 counter-screen | P08659 | purified FLuc, Km substrates, luminescence inhibition | Potency, µM (titrated, usually from 57.5 µM), for inactives: top-dose activity change, negative = inhibition, actives largely listed as inhibitors | hit rate 6.9% among 360,000 | AID 588342;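 also: plate controls were vehicle for no effect and reference inhibitor for full effect; nearly all actives have a fitted effect of over 55% in size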
Target sequence (P08659 whole entry, looked up): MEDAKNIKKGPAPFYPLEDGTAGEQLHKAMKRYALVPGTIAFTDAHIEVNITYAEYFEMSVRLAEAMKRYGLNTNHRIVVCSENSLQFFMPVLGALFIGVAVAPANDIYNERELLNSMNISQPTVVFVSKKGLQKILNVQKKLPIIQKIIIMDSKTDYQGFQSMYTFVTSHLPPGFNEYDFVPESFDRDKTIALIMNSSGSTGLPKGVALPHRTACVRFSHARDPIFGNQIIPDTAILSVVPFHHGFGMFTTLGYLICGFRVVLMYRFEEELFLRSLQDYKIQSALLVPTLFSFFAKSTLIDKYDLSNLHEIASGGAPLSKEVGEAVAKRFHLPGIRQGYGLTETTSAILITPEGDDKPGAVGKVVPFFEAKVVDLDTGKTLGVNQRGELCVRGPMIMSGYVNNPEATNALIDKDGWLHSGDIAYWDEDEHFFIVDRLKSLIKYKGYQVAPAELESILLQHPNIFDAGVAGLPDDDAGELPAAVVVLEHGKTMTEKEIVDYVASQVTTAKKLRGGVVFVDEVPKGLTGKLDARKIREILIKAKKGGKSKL
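Biochemical qHTS of compounds, final roughly 60 µM downward over six points, against 10 nM purified firefly luciferase using Km concentrations of substrates (10 uM D-luciferin, 10 uM ATP) in Tris acetate pH 7.5 buffer; luminescence output.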
ELG1 genotoxic: inducers of genotoxicity in HEK293T ELG1-luciferase cells; HEK293T ELG1-luciferase reporter, luminescence, 16 h; Potency, µM (doses to about 46 µM), without a hit: top-dose activity change, positive = activation, actives largely listed as activators; hit rate 1.3% among 330,000; AID 504466; also: % of control where 0% means no effect; nearly all actives have a fitted effect of over 60% in size
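HEK293T cells expressing luciferase-tagged ELG1 were exposed to compound or DMSO vehicle for 16 hr at 37 °C and 5% CO2. Luciferase activity was then measured with ONE-Glo after 30 min at room temperature.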
NPC1 prom act: activates the NPC1 promoter; Huh7 NPC1 promoter luciferase reporter, 24 h; Potency, µM (highest dose often 9.22 µM), inactives show at the highest dose activation, actives largely listed as activators; hit rate 2.4% among 320,000; AID 485313; also: % of control where 0% means no effect; nearly all actives have a fitted effect of over 60% in size
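Cells: Huh7 expressing luciferase under the NPC1 promoter, 1500/well. Seeded 2 h, compound added, incubated 24 h at 37 °C. Luciferase reagent, 10 min ambient, then luminescence.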
KinaseGlo FLuc: Kinase-Glo luciferase inhibition (counter-screen) | hit rate 0.28% among 200,000 | AID 1379 | Potency, µM (top dose mostly 38.3 µM), for inactives: top-dose activity change, negative = inhibition, actives largely listed as inhibitors | Kinase-Glo luciferase, ATP luminescence, 8 min; also: % is scaled to controls: 0 for no effect and ±100 for the full control effect; nearly all actives have a fitted effect of over 60% in size
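Kinase-Glo luciferase light output from ATP and luciferin was measured with 10 uM ATP, within the enzyme's linear range. Buffer: 50 mM imidazole pH 7.2, 50 mM KCl, 7 mM MgCl2, 0.01% Tween 20, 0.05% BSA; luminescence read after 8 min at ambient temperature.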
SMN2 splice up: SMN2 splice variant enhancement; Potency, µM (top dose mostly 46.1 µM), for inactives: at the highest dose activity change, positive = activation, most hits filed as activators; HEK293 SMN2-luciferase splicing reporter, luminescence, 30-36 h; hit rate 2.8% among 210,000; also: % of control where 0% means no effect; nearly all actives have a fitted effect of over 55% in size
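HEK293 cells carry an SMN2 minigene-luciferase reporter in which exon 7 inclusion puts luciferase in frame. Cells were seeded at 2000 cells/well, attached for 10-12 hours, then exposed to compounds for 30-36 hours at 37C before ONE-Glo luminescence.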
Active calls of the source: *; ? = inconclusive; / = no result shown; [ ] = dose if it differs, or a comment. A selection: hits, their analogues and other compounds. The true share with any hit is near 7.5%. Calls follow the shape of the dose curve; as a rule, active = well fitted curve in the direction sought with a large enough effect; inconclusive = small, poorly fitted or top-dose-only effect, or another doubt; inactive = no such curve, though single readings can be large; an effect the other way counts as inactive or inconclusive. Potency is read from the fitted curve at half-maximal effect.

SMILES	Rab9 prom act	FLuc modulator	ELG1 genotoxic	NPC1 prom act	KinaseGlo FLuc	SMN2 splice up
Cc1ccc(O)c(NC(=O)c2ccco2)c1	18.2%	6.01µM*	11.1%	?	-24.4%	15.8µM*
Cc1ccc(SCCC(=O)N2CCCC2)cc1	25.0%	-13.6%	14.6µM*	24.8%	-2.2%	-11.7%
Cc1ccc(NC(=O)C2OCCc3ccccc32)cc1Cl (stereo not given)	10.5%	23.9µM*	11.2%	7.3%	-0.3%	1.7%
O=C(Nc1ccccc1)Nc1ccc2ncoc2c1	?	12µM*	?	?	-18.7%	11.2µM*
O=c1oc(-c2cccs2)nc2sc3c(c12)CCC3	-1.0%	?	-1.1%	18.3%	-5.4%	?
CCOC(=O)Cc1csc(NC(=O)c2cc(=O)c3ccccc3o2)n1	12.7%	16.9µM*	-2.7%	-2.0%	0.7%	5.0%
Oc1ccccc1N=Nc1nc(-c2ccccc2)c(-c2ccccc2)[nH]1	-18.0%	?	-0.1%	-16.7%	-9.4%	-120.2%
COc1ccc(/C=C(/C(=O)Nc2ccccc2C(=O)N2CCCC2)c2ccccc2)cc1	-3.0%	0.4%	-10.5%	-0.8%	-0.2%	-15.4%
COc1ccc2c(c1)-c1nc(/N=C/c3cccc(OC)c3O)sc1CC2	1.5%	?	-1.8%	-1.1%	-4.1%	1.9%[1.84 µM]
COc1ccc(/C=C/C(=O)c2c(O)cc(C)oc2=O)c(OC)c1	1.78µM*	1.35µM*	16.4µM*	3.55µM*	?	-33.9%
COc1ccc(-n2nc(C(=O)NCC(=O)N3CC(C)CC(C)C3)c3ccccc3c2=O)c(OC)c1 (stereo not given)	-0.6%	?	0.4%	1.4%	/	/
O=C(Nc1nnc(C2CC2)s1)c1cc2ccccc2o1	3.55µM*	13.5µM*	?	2.82µM*	/	/
CSc1ccccc1NC(=O)c1noc2c1CCC2	24.4%	?	14.6µM*	5.0%	1.1%	-5.4%
Cc1ccc(S(=O)(=O)c2nnn3c2nc(N2CCOCC2)c2sccc23)cc1C	/	0.5%	/	/	/	/
O=C(O)c1cc(N/N=C/c2c[nH]c3ccccc23)ccc1Cl	1.58µM*	6.75µM*	?	2µM*	/	/
O=C(CSc1nc2ccccc2o1)N/N=C/c1ccc(O)c(O)c1	-2.4%	19µM*	14.4%	-5.5%	/	/
Cc1cccc(NC(=O)c2cccc(N3C(=O)CCC3=O)c2)c1	0.2%	0.7%	-1.4%	3.0%	/	/
C/C(=N\NC(=O)c1ccncc1)c1cccs1	6.5%	-18.4%	?	18.5%	-11.5%	/
CC(C)(C)c1ccc(-c2noc(-c3ccc4c(c3)CCO4)n2)cc1	26.2%	8.49µM*	?	?	/	/
COc1ccc(CC(=O)Nc2cccc(-c3nnc(-c4ccc(C)cc4)o3)c2)cc1OC	-4.9%	3.01µM*	-17.6%	-1.7%	-1.6%	-132.4%
COc1ccccc1-c1noc(COC(=O)c2ccc(Br)o2)n1	-2.5%	1.3%	4.8%	-3.9%	/	/
CC(/C=C1\SC(=S)N(CCCC(=O)Nc2ccc(C(=O)O)cc2)C1=O)=C\c1ccccc1	27.8%	13.5µM*	15.7%	16.7%	1.9%	-3.9%
CC(C)(C)OC(=O)N1CCC(c2c(C(=O)N3CCC(c4ccccc4)C3)cnn2-c2cccc(Cl)c2)CC1 (stereo not given)	/	-3.9%	/	/	/	/
O=C(O)c1cccc(NC(=O)c2cccc(S(=O)(=O)N3CCc4ccccc4C3)c2)c1	4.2%	21.3µM*	1.5%	0.4%	0.5%	-3.2%
Cn1cccc1C(=O)c1ccc(Cl)cc1Cl	1.0%	-3.6%	3.1%	6.7%	13.6%	-15.4%
SMILES	Rab9 prom act	FLuc modulator	ELG1 genotoxic	NPC1 prom act	KinaseGlo FLuc	SMN2 splice up
CC(C)(CNC(=O)CCC1CCCC1)CNC(=O)CCC1CCCC1	-0.6%	-0.2%	-8.0%	0.6%	/	/
NC(=O)[C@H]1CC2(CC(c3cccc(NC(=O)COc4ccc(Cl)cc4)c3)=NO2)CN1C(=O)[C@H]1CCC(=O)N1 (stereo not given in full)	-7.8%	12µM*	2.3%	-0.8%	/	/
CCOCCCN1C(=O)CN(C2CCCCCC2)C(=O)C1c1ccc(OCC)c(OC)c1 (stereo not given)	/	-2.9%	/	/	/	/
COc1ccc(C(=O)Nc2cccc(/C=C/c3nc4ccccc4c(=O)[nH]3)c2)cc1	3.16µM*	?	-3.8%	27.1%	/	/
Cc1cccc(NC(=O)Nc2ccc(C)cc2Br)c1	?	?	?	?	-1.5%	12.6µM*
COc1ccc(-c2noc(N3CCC(C(=O)NC(C)c4ccccc4)CC3)n2)cc1 (stereo not given)	-7.4%	-17.6%	-2.3%	-7.2%	/	/
Cc1ccc(-n2nc3c(n2)/C(=N/O)CC/C3=N\O)cc1	3.16µM*	9.53µM*	?	?	12.6µM*	12.6µM*
CCc1ccc(-c2nc(SCC(=O)N(CCOC)c3c(N)n(Cc4ccccc4)c(=O)[nH]c3=O)n[nH]2)cc1	12.9%	2.69µM*	9.8%	-0.1%	/	/
COc1ccc(OC)c(S(=O)(=O)NCC(c2cccs2)N2CCc3ccccc3C2)c1 (stereo not given)	-1.1%	-4.0%	7.5%	-5.3%	/	/
Cc1ccc(NC(=O)Nc2ccon2)cc1Cl	23.4%	19µM*	2.9%	21.5%	/	/
CCOc1ccc2nc(NC(=O)CSCC(=O)Nc3cc(C)on3)sc2c1	3.16µM*	?	?	?	/	/
O=C(O)/C=C/c1cn(-c2ccccc2)nc1-c1ccccc1	9.1%	13.5µM*	-0.7%	-1.1%	/	/
Cc1cccc(CNC(=O)c2ccc3oc(=O)n(Cc4ccccc4)c3c2)c1	/	3.3%	/	/	/	/
CCOc1ccc(C(=O)NCc2cccs2)cc1	?	-2.5%	2.7%	16.3%	-4.4%	14.5%
Cc1cccc(-n2cc(CN3CCN(Cc4nccn4C)CC3)c(-c3cccc(F)c3)n2)c1	8.0%	26.9µM*	-0.6%	3.1%	/	/
CCOc1c2ccc(C(=O)NCCc3cccs3)cc2nn1CC	3.55µM*	23.9µM*	?	?	-5.1%	14.1µM*
O=C(O)c1cc(N/N=C/c2ccc(-c3ccccc3)cc2)ccc1Cl	0.1µM*	0.757µM*	0.461µM*	0.0891µM*	/	/
O=C(Oc1ccc2c(c1)C(=O)c1ccccc1CO2)c1ccccc1	13.8%	21.3µM*	?	1.0%	-1.9%	-7.5%
CCOC(=O)c1sc(N)c(C(=O)Nc2ccc(C)cc2C)c1C	/	/	/	/	-0.7%	/
CCOC(=O)c1sc(NC(=O)c2ccccc2OC)nc1C	27.7%	0.426µM*	1.84µM*	0.8%	10µM*	2.51µM*
Nc1c([N+](=O)[O-])cnnc1-c1ccccc1	2.3%	1.2%	0.9%	-2.5%	-3.4%	5.3%
